This is an account of results in PubChem BioAssay (NCI).

SMILES strings stand for the structures. The panel holds about 83,000 compounds, 20% with a hit somewhere; the sample as a whole holds those more often.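 Single-concentration screen, 48 h exposure, 96-well plates. Endpoint: percent growth. Below 10 = active.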 Unmarked numbers belong to inactive results. Active and inactive are the calls of the source.

Test in all cases: NCI-60 one-dose screen, 48 h (100 = growth as untreated, 0 = no growth, -100 = all killed)
Experiment [1] has as its system HCT-15 colon. The conditions noted are these: 10 µM unless noted.
Experiment [2] has as its system HT29 colon. The following applies: 10 µM unless noted.
The test system of experiment [3] is SNB-75 CNS. The following applies: 10 µM unless noted.
In experiment [4] the test system is SNB-19 CNS. The following applies: 10 µM unless noted.
Experiment [5] concerns U251 CNS. The following applies: 10 µM unless noted.
Experiment [6] relates to PC-3 prostate. The following applies: 10 µM unless noted.
Experiment [7] deals with SK-MEL-5 melanoma. The conditions noted are these: 10 µM unless noted.
Experiment [8] deals with UACC-62 melanoma. The following applies: 10 µM unless noted.
Experiment [9] concerns LOX IMVI melanoma. The following applies: 10 µM unless noted.
Experiment [10] relates to SK-MEL-28 melanoma. The conditions noted are these: 10 µM unless noted.
For experiment [11], the system named is EKVX NSCLC. The conditions noted are these: 10 µM unless noted.
Experiment [12] relates to SN12C renal. The following applies: 10 µM unless noted.
The subject of experiment [13] is UO-31 renal. The following applies: 10 µM unless noted.
The test system of experiment [14] is TK-10 renal. The conditions noted are these: 10 µM unless noted.
Experiment [15] relates to ACHN renal. The conditions noted are these: 10 µM unless noted.
The subject of experiment [16] is CAKI-1 renal. The conditions noted are these: 10 µM.
The subject of experiment [17] is CCRF-CEM leukemia. The conditions noted are these: 10 µM unless noted.
Experiment [18] concerns MOLT-4 leukemia. The following applies: 10 µM unless noted.
Experiment [19] relates to SK-MEL-2 melanoma. The following applies: 10 µM unless noted.
Experiment [20] concerns A498 renal. The following applies: 10 µM unless noted.

On to `CN1CCN(c2nc(-c3csc(-c4ccncc4)n3)cc3ccccc23)CC1`, for which the growth in [1] was 17%; in experiment [2], 26.5%; in experiment [3], 62.5%; in [4] it was 77.6%; in experiment [5], 49.1%; in experiment [6], 59.8%. Besides, the growth in [7] is 70.4%; in experiment [8], 26.6%; in experiment [9], 11.4%; in experiment [10], 28.8%; in [11], 73.5%; in [12], 70.4%. The growth in [13] was 71.4%; in [14], 75.9%; in experiment [15], 54.7%; in experiment [16], 58.7%; in [17], 26.5%; in [18], 40.6%.
`C/C(=N\NC(=O)CSc1nc2sc3c(c2c(=O)n1-c1ccccc1)CCC(C)C3)c1ccc(Cl)cc1` (centres undefined): the growth in experiment [1] is 25.7%; in [2] it was 62.8%; in [3], 41.5%; in experiment [4], 35.3%; in experiment [5], 26.7%; in experiment [6] it was 31.7%. Moreover, the growth was -14.9% (active) in experiment [7]; 4.83% (active) in experiment [8]; 6.72% (active) in [9]; 25.4% in experiment [10]; 31.5% in [11]; 29.2% in [12]. The growth in [13] is 17%; in [14] it was 32.8%; in [15] it was 13.4%; in experiment [16], 12.8%; in experiment [17] it was 12.6%; in [18], 14%.
On to `CCN(CC)CCN1C(=O)c2c(c3c4cc(Br)ccc4[nH]c3c3ccc4ccccc4c23)C1=O`, for which the growth in [1] is -88.6% (active); in experiment [2] it was -69.9% (active); in experiment [3] it was 77%; in [4], -92.7% (active); in [5], -86.3% (active); in experiment [6], -80.9% (active). For the same compound, the growth is -83.6% (active) in experiment [7]; 31.7% in experiment [8]; -70.1% (active) in experiment [10]; 116% in [19]; -88.1% (active) in experiment [11]; -71.4% (active) in [12]. Further, the growth was -86.1% (active) in experiment [13]; -73% (active) in experiment [14]; -100% (active) in [15]; 12.8% in experiment [16]; 57.6% in experiment [20]; 1.96% (active) in experiment [17]. For the same compound, in [18], the growth was -30.7% (active).
As for `COc1cc(NC2=C(Cl)C(=O)c3nc(C)ccc3C2=O)cc(OC)c1`, the growth in [1] is -66.2% (active); in experiment [2] it was 24.9%; in [3], -4.09% (active); in experiment [4], 30.4%; in [5], 36.8%; in experiment [6], 28%. For the same compound, the growth in experiment [7] was -74.9% (active); in [8], -43.6% (active); in [10] it was -73.1% (active); in [19] it was 5.03% (active); in [11] it was 74.7%; in experiment [12] it was -63.3% (active). The growth in experiment [13] was -94.6% (active); in experiment [14], -50.1% (active); in [15] it was -99.6% (active); in experiment [16] it was -96.5% (active); in [20], 71.1%; in experiment [17] it was 2.72% (active). The growth in experiment [18] was 8.29% (active).
Regarding `COC[C@]12CC[C@@H](C)[C@H](C)[C@H]1C1=CC[C@@H]3[C@@]4(C)CCCNC(C)(C)[C@@H]4CC[C@@]3(C)[C@]1(C)CC2`, the growth in [1] was 8.12% (active); in experiment [2], 0.874% (active); in [3], 105%; in experiment [4], 47.8%; in experiment [5], -34.8% (active); in [6], 18.4%. Also, the growth in [7] is 35.6%; in experiment [8], 17.2%; in [9], -87.8% (active); in experiment [19], 58.5%; in experiment [11] it was 57.8%; in [12] it was 23.2%. Further, the growth in experiment [13] was 60.2%; in experiment [14], 61.9%; in experiment [15], 30.7%; in experiment [16], 35%; in experiment [17] it was 17%; in experiment [18], 5.72% (active).
Consider `CSc1nccc(-c2c(-c3ccc(F)c(OCc4ccc(F)cc4)c3)nc3sccn23)n1`, for which the growth in experiment [1] was 64.6%; in experiment [2], 67.8%; in [3], 113%; in [4], 72.6%; in experiment [5], 60.2%; in [6], 55.2%. Also, the growth is 19.2% in experiment [7]; 38% in experiment [8]; 74% in experiment [9]; 89.8% in experiment [11]; 74% in experiment [12]; 53.7% in [13]. For the same compound, the growth in experiment [15] is 43.8%; in [16] it was 68%; in [20], 46.5%; in experiment [17], 81.8%; in [18], 45.1%.
